Assay [1] has as its target Aldehyde dehydrogenase, mitochondrial (Homo sapiens) (UniProt P05091). The experiment in a line: qHTS for Inhibitors of the Aldehyde Dehydrogenase Family (ALDH2) Primary screen (AID 2061308). Note: nearly all actives have a fitted effect of over 55% in size. In general terms: qHTS replaces the single test concentration by a dilution series.
Assay [2] addresses Retinaldehyde dehydrogenase 3 (Homo sapiens) (UniProt P47895). Put plainly: qHTS for Inhibitors of the Aldehyde Dehydrogenase Family (ALDH1A3) Primary screen (AID 2061315).

Inconclusive results are not listed. Entries that show only a call come without a potency. Activity calls are given as the source filed them. Calls come from the whole dose curve; as a rule, active = well fitted curve in the direction sought with a large enough effect; inconclusive = small, poorly fitted or top-dose-only effect, or another doubt; inactive = no such curve, though single readings can be large; an effect the other way counts as inactive or inconclusive.

Regarding `O=[S+]1([O-])N=C(Oc2cccnc2)c2ccccc21`, the Potency entry in assay [1] and in assay [2] was “inactive” in each case.

`Cc1nc(NC2CCCCC2)c2nc(-c3ccccc3)n(CCCN3CCOCC3)c2n1`: the Potency entry in assay [1] and in assay [2] was “inactive” each time.

For `Cc1noc(CN(C)c2ncnc3ccc(-c4ccc5c(c4)OCO5)cc23)n1`, the Potency entry in assay [1] and in assay [2] was “inactive” each time.

Regarding `C=C(C(=O)OC)[C@@H]1CC=C2C=CC(=O)[C@H](C)[C@@]2(C)C1`, the Potency entry in assay [1] and in assay [2] was “inactive” throughout.

On to `CCCn1c(-c2ccc(F)cc2)nc2c(NCCN3CCOCC3)nc(C)nc21`, for which the Potency result in assay [1] and in assay [2] was “inactive” throughout.

On to `Cc1ccc(-c2cc(C(=O)Nc3ccncc3)c3ccccc3n2)cc1C`, for which the Potency entry in assay [1] and in assay [2] was “inactive” each time.

`C=Cc1cc(F)c(S(=O)(=O)N2CCN(S(=O)(=O)c3ccc4c(c3)OCCO4)CC2)cc1F`: the Potency entry in assay [1] and in assay [2] was “inactive” in each case.

Take `Cc1nc(NCc2ccccc2)c2nc(-c3ccccc3)n(CCN3CCCC3)c2n1`: the Potency result in assay [1] and in assay [2] was “inactive” each time.

Take `Cc1cnc(-c2ccccc2C(C)O)nc1NCc1ccc(-c2cccnc2)cc1` (centres undefined): the Potency entry in assay [1] and in assay [2] was “inactive” in each case.

In the case of `O=C(CCc1ccccc1)Nc1ccc(S(=O)(=O)Nc2nccs2)cc1`, the Potency entry in assay [1] and in assay [2] was “inactive” throughout.

Regarding `Cc1ccc(S(=O)(=O)Nc2cc([N+](=O)[O-])ccc2C(=O)Nc2nc(-c3ccccc3)cs2)cc1`, the Potency entry in assay [1] and in assay [2] was “inactive” in each case.

With `Cc1ccc(S(=O)(=O)Nc2ccccc2C(=O)Nc2nc(-c3ccccc3)co2)cc1`, the Potency result in assay [1] and in assay [2] was “inactive” each time.

For `COc1cccc(C2c3c(ncn(-c4cccc(C#N)c4)c3=N)Oc3ccc4ccccc4c32)c1` (centres undefined), the Potency entry in assay [1] and in assay [2] was “inactive” each time.

Consider `COc1cc(C(=O)Nc2nc(-c3ccccc3)cs2)ccc1NS(=O)(=O)c1ccc(C)cc1`, for which the Potency entry in assay [1] and in assay [2] was “inactive” throughout.

With `Cc1ccc(-c2ccc(=O)n(CC(=O)NCCc3cnc[nH]3)n2)cc1`, the Potency result in assay [1] and in assay [2] was “inactive” each time.

On to `CC(=O)Nc1sc2c(c1-c1nc3ccccc3s1)CCN(C)C2`, for which the Potency result in assay [1] and in assay [2] was “inactive” each time.

As to `CC(=O)Nc1sc2c(c1-c1ncco1)CCNC2`, the Potency result in assay [1] and in assay [2] was “inactive” each time.

As to `COc1cccc(CNc2ccc(S(=O)(=O)Nc3nccs3)cc2)c1`, the Potency entry in assay [1] and in assay [2] was “inactive” each time.

As for `O=S(=O)(NC[C@@H]1CCC[C@H](CNS(=O)(=O)c2c(F)cccc2F)C1)c1ccc2c(c1)OCCO2`, the Potency entry in assay [1] and in assay [2] was “inactive” throughout.

As to `COc1ccc(NC(=O)c2cccnc2C)cc1S(=O)(=O)Nc1ccc(Br)cc1`, the Potency entry in assay [1] and in assay [2] was “inactive” throughout.

Regarding `C[S+](=O)([O-])c1ccc(C(=O)OCC(=O)N2CCNC(=O)C2)cc1[N+](=O)[O-]`, the Potency entry in assay [1] and in assay [2] was “inactive” throughout.

In the case of `O=C(Nc1cc(C(F)(F)F)cc(C(F)(F)F)c1)Nc1nnc(-c2ccncc2)s1`, the Potency result in assay [1] and in assay [2] was “inactive” in each case.

`COCCNc1nc(C)nc2c1nc(-c1ccccc1)n2C1CCN(Cc2ccccc2)C1` (centres undefined): the Potency entry in assay [1] and in assay [2] was “inactive” throughout.

`CCOC(=O)C1CCN(C(=O)C2(NC(=O)Nc3ccccc3Cl)CCC2)CC1`: the Potency result in assay [1] and in assay [2] was “inactive” throughout.

Regarding `CCc1cccc(Nc2nn3c(=O)c4ccccc4nc3s2)c1`, the Potency entry in assay [1] and in assay [2] was “inactive” in each case.

In the case of `CCCn1c(C)nc2c(N3CCCN(Cc4ccccc4)CC3)nc(C)nc21`, the Potency entry in assay [1] and in assay [2] was “inactive” in each case.

On to `CC(C)c1ccccc1-c1nccc(NCc2ccc(-c3ccnc(C(F)(F)F)c3)cc2)n1`, for which the Potency result in assay [1] and in assay [2] was “inactive” each time.

On to `NCCCC(=O)Nc1ccc(Cl)cc1C(=O)c1ccc[nH]1`, for which the Potency result in assay [1] and in assay [2] was “inactive” throughout.

`Cc1ccc(S(=O)(=O)NC(N)=NCCC[C@@H](N)C(=O)Nc2cc(C(F)(F)F)ccc2Cl)cc1`: the Potency result in assay [1] and in assay [2] was “inactive” throughout.

As to `O=C1CCCC2=C1C(c1[nH]ncc1Cl)N=C(Nc1nc3c(Cl)cccc3o1)N2` (centres undefined), the Potency result in assay [1] and in assay [2] was “inactive” throughout.

Regarding `O=C(O)c1c(-c2ccccc2)no[n+]1[O-]`, the Potency entry in assay [1] and in assay [2] was “inactive” throughout.

As for `Cc1cc(C)nc(NC(=S)N2CCN(c3cc(C(F)(F)F)nc(C)n3)CC2)c1`, the Potency entry in assay [1] and in assay [2] was “inactive” throughout.

With `O=C(O)c1ccc(CSc2nnc(-c3cccc(S(=O)(=O)NC4CCCC4)c3)n2-c2ccc(F)cc2)cc1`, the Potency result in assay [1] and in assay [2] was “inactive” in each case.

With `COc1cccc(NC(=S)N2CCN(c3cc(Cl)cc(Cl)c3)CC2)n1`, the Potency result in assay [1] and in assay [2] was “inactive” each time.

With `COc1ccc(-c2cnc(-c3cccc4c3-c3ccccc3C4=O)o2)cc1`, the Potency entry in assay [1] and in assay [2] was “inactive” throughout.

For `O=C(Nc1nc(-c2ccccc2)cs1)c1ccncc1NS(=O)(=O)c1ccc(F)cc1Cl`, the Potency result in assay [1] and in assay [2] was “inactive” in each case.

Turning to `CCOc1ccc(CCNC(=O)c2cc3sccc3n2CCc2ccccc2)cc1OCC`, the Potency result in assay [1] and in assay [2] was “inactive” throughout.

The values above are taken from PubChem BioAssay (NCATS).
